Screens from PubChem.
This excerpt belongs to a sample that is enriched for hits.
Algae TAG accum – inducers of triacylglycerol accumulation in Chlamydomonas reinhardtii algae | Chlamydomonas reinhardtii TAG, Nile Red fluorescence, 72 h | 44,000 compounds, 0.84% hits | AID 1159537 | calls only at 10 µM (by protocol); call rule not given here;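 further: hits raise Nile Red signal meaning more stored TAG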
Calls only; – = inactive; + = active, no number.

SMILES	Algae TAG accum
Cc1ccc(NC(=O)CCC2CCCCC2)c([N+](=O)[O-])c1	–
CC(NC(=O)c1ccccc1Br)C1CC2CCC1C2 (stereo not given)	–
O=C(Cc1ccc([N+](=O)[O-])cc1)NCc1ccco1	–
CC(C)c1c(C#N)c(N)nc(SCC(=O)c2ccc(Cl)c(Cl)c2)c1C#N	–
C=CCNC(=O)CSCc1ccc(Cl)cc1	–
O=C(O)CNC(=O)NC12CC3CC(CC(C3)C1)C2	–
Cc1ccc(C(=O)NC(C)C2CC3CCC2C3)s1 (stereo not given)	+
O=C(c1cc(-c2ccc(Cl)cc2)nc2ccccc12)N1CCCC1	–
COc1ccc(S(=O)(=O)NC2CCCCCC2)cc1Br	–
OC1(C#CCN2CCOCC2)CCCCC1	–
O=[N+]([O-])c1ccc(CN2CCN(c3ncccn3)CC2)cc1	–
Cc1ccc(C)c(N2CCN(C3CCc4ccccc4C3)CC2)c1 (stereo not given)	+
Cc1ccc(C(C)CCN2CCN(C)CC2)o1 (stereo not given)	–
CN1CCCN(Cc2ccc(N(C)C)cc2)CC1	–
Fc1cccc(F)c1CN1CCN(C/C=C/c2ccccc2)CC1	–
O=C(CSc1ccccc1)NCCN1CCOCC1	–
CN(CCCC(=O)O)c1nc(-c2ccc(Br)cc2)cs1	–
O=C1C2C(C(=O)N1c1nccs1)C1C=CC2C12CC2 (stereo not given)	–
O=C(NCCCc1ccccc1)NC1CCCCC1	–
c1cc2c(cc1CN1CCCCC1)OCO2	–
CC(NCC(O)COc1ccc(Br)cc1)c1ccccc1 (stereo not given)	–
O=[N+]([O-])c1ccccc1S(=O)(=O)N1CCN(CC2CC3C=CC2C3)CC1 (stereo not given)	–
COc1ccc(CN2CCN(Cc3cccc([N+](=O)[O-])c3)CC2)cc1	–
O=C(C1CCCCC1)N1CCN(Cc2ccccc2)CC1	–
COc1ccc([N+](=O)[O-])cc1NS(=O)(=O)c1ccc(NC(C)=O)cc1	–
SMILES	Algae TAG accum
CC(=O)c1ccc(NC(=O)C(C(C)C)N2C(=O)c3ccccc3C2=O)cc1 (stereo not given)	–
Cc1onc(-c2c(Cl)cccc2Cl)c1C(=O)Nc1sc(C)c(C)c1C(N)=O	–
O=C(c1ccc(F)cc1)N1CCN(c2ccccc2[N+](=O)[O-])CC1	–
Clc1cc(Br)ccc1OCCN1CCOCC1	–
O=[N+]([O-])c1ccc(CN2CCC(N3CCCCC3)CC2)cc1	–
CN(CC(O)COc1ccc(Br)cc1)C1CCCCC1 (stereo not given)	+
Oc1ccc(Br)cc1CN1CCC(N2CCOCC2)CC1	+
C(#CC12CC3CC(CC(C3)C1)C2)CN1CCOCC1	+
c1ccc(CCN2CCN(CCc3ccccn3)CC2)nc1	–
COc1ccccc1N1CCN(C(=O)Nc2ccccc2Cl)CC1	–
CC(C)C(NS(=O)(=O)c1cccs1)C(C)C	+
COc1cc([N+](=O)[O-])ccc1NC(=O)c1ccc(F)cc1	–
CCN1CCN(C2CCC(C)CC2)CC1 (stereo not given)	+
C=C(C)CN(CC)C1CCN(Cc2ccccc2)CC1	–
Oc1ccccc1CNCCC12CC3CC(CC(C3)C1)C2	+
O=C(Nc1ccccc1F)c1cc(F)c(F)cc1Cl	–
COc1ccc(CN2CCN(Cc3ccc([N+](=O)[O-])cc3)CC2)cc1OC	+
CCCCN(C)C1CCN(Cc2ccccc2)CC1	–
CCN1CCN(CC(O)COCCC23CC4CC(CC(C4)C2)C3)CC1 (stereo not given)	+
Cc1[nH]c2ccccc2c1CCN1C(=O)CCC1=O	–
C=CCn1c(SCc2ccccc2)nc2sc(C)c(C)c2c1=O	–
Oc1ccc(Br)cc1CN1CCN(CC2CC3C=CC2C3)CC1 (stereo not given)	+
CC1CCCN(C2CCN(Cc3ccccc3)CC2)C1 (stereo not given)	–
OC(COc1ccc(Cl)cc1Cl)CN1CCN(Cc2ccccc2)CC1 (stereo not given)	+
COc1cc([N+](=O)[O-])ccc1NS(=O)(=O)c1ccc(NC(C)=O)cc1	–
SMILES	Algae TAG accum
CC(C)(C)C(=O)NCCC12CC3CC(CC(C3)C1)C2	–
Cc1ccc(C(C)C)c(OCC(=O)NCc2ccccc2)c1	–
O=C(COc1ccc(Br)cc1)NC1CCCC1	–
Clc1ccc(OCCOCCN2CCOCC2)c(Br)c1	+
CCC(C)N1CCN(CC2CC3C=CC2C3)CC1 (stereo not given)	–
Cc1cc(Br)ccc1OCCN1CCOCC1	–
CCOc1ccc(CN2CCN(c3ccc([N+](=O)[O-])cc3)CC2)cc1	+
O=C(CC1(O)C(=O)N(CCc2ccccc2)c2ccccc21)c1ccncc1 (stereo not given)	–
C(#CC1CC1)CN1CCOCC1	–
Cc1ccc(OCCN2CCOCC2)c(Br)c1	–
COc1cc(OC)cc(C(=O)N2CCN(c3ccccn3)CC2)c1	–
CC(C)=CCC/C(C)=C/CN1CCCN(C)CC1	–
O=C1c2ccc(Oc3ccc4c(c3)C(=O)N(c3nccs3)C4=O)cc2C(=O)N1c1nccs1	–
CCOC(=O)Nc1nnc(-c2ccc(C)cc2)s1	–
Cc1ccc(C(=O)N2CCOCC2)cc1Br	–
COc1ccc(OC)c(CN2CCN(Cc3ccc(OC)c(OC)c3)CC2)c1	–
COc1ccc(C(=O)CCC(=O)Nc2ccc(Cl)cc2Cl)cc1	–
COc1ccc(NC(=O)CCC2CCCCC2)c(OC)c1	–
Cc1cc(C)cc(NS(=O)(=O)c2cccs2)c1	–
CCSc1nnc(NC(=O)c2cc(-c3ccc(OC)cc3OC)nc3ccccc23)s1	–
COc1cc(S(=O)(=O)N2CCC(C)CC2)c(OC)cc1Cl	–
Cc1cc(Br)ccc1OCCOCCN1CCOCC1	+
C1=CC2CC1CC2CN1CCOCC1 (stereo not given)	–
Cc1ccc(NC(=O)c2cnn(-c3ccccc3)c2NC(=O)c2ccccc2F)cc1	–
O=C(Nc1ccc(Cl)cc1F)c1ccc(C(=O)Nc2ccc(Cl)cc2F)cc1	–
SMILES	Algae TAG accum
O=[N+]([O-])c1ccc(CN2CCN(C3CCCCCC3)CC2)cc1	+
COc1ccc(NC(=O)CCC2CCCCC2)c([N+](=O)[O-])c1	+
Clc1cc(Br)ccc1OCCCN1CCOCC1	+
O=[N+]([O-])c1ccc(O)c(CN2CCOCC2)c1	–
Clc1cc(Br)ccc1OCCCN1CCCC1	–
Cc1cc(C(=O)Nc2ccc(I)cc2Cl)ccc1[N+](=O)[O-]	–
Cc1cc(Br)ccc1OCCCN1CCOCC1	–
Cc1cccc(NC(=O)CCC(=O)Nc2cccc(C)c2)c1	–
O=C(Nc1ccc(-c2ccc(O)cc2)cc1)c1ccccc1	–
c1ccc2c(c1)CCN(Cc1ccc3c(c1)OCO3)C2	+
CN(C)Cc1cc(Cl)ccc1O	–
CCc1cccc(C)c1NC(=O)c1ccccc1Br	–
COc1ccc(OC)c(CN2CCN(Cc3cc(OC)c(OC)c(OC)c3)CC2)c1	–
O=c1c2ccccc2nc(SCCc2ccccc2)n1-c1ccccc1	–
Brc1ccc(OCCCn2ccnc2)cc1	–
C=CCNCC(=O)NC12CC3CC(CC(C3)C1)C2	+
COc1ccc(N2CCN(C(=O)CN(c3ccccc3F)S(C)(=O)=O)CC2)cc1	–
O=C1C2=C(Nc3[nH]c(=O)[nH]c(=O)c3C2c2ccc3c(c2)OCO3)c2ccccc21 (stereo not given)	–
COc1cc(CN2CCN(Cc3ccc([N+](=O)[O-])cc3)CC2)cc(OC)c1	+
O=[N+]([O-])c1ccc(N2CCN(Cc3ccncc3)CC2)cc1	–
